SMILES strings stand for the structures. Hit rate of the full screen: of about 310,000 compounds, about 14,000 (4.5%) showed an effect of 50% or more. The effect is printed as a negative number. The sample as a whole holds a higher share of strong results than the screen did.

The values that follow come from PMC4336329 (PLoS ONE, 2015).
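Note: peak tail current of the secondary pulse compared with the same well before compound.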

In this assay the target is human ether-à-go-go-related gene (hERG) potassium channel (human, UniProt Q12809). Put plainly: primary screen, population patch clamp on CHO cells stably expressing hERG; higher = less effect of the substance.
Sequence of human ether-à-go-go-related gene (hERG) potassium channel (Q12809 whole entry, looked up): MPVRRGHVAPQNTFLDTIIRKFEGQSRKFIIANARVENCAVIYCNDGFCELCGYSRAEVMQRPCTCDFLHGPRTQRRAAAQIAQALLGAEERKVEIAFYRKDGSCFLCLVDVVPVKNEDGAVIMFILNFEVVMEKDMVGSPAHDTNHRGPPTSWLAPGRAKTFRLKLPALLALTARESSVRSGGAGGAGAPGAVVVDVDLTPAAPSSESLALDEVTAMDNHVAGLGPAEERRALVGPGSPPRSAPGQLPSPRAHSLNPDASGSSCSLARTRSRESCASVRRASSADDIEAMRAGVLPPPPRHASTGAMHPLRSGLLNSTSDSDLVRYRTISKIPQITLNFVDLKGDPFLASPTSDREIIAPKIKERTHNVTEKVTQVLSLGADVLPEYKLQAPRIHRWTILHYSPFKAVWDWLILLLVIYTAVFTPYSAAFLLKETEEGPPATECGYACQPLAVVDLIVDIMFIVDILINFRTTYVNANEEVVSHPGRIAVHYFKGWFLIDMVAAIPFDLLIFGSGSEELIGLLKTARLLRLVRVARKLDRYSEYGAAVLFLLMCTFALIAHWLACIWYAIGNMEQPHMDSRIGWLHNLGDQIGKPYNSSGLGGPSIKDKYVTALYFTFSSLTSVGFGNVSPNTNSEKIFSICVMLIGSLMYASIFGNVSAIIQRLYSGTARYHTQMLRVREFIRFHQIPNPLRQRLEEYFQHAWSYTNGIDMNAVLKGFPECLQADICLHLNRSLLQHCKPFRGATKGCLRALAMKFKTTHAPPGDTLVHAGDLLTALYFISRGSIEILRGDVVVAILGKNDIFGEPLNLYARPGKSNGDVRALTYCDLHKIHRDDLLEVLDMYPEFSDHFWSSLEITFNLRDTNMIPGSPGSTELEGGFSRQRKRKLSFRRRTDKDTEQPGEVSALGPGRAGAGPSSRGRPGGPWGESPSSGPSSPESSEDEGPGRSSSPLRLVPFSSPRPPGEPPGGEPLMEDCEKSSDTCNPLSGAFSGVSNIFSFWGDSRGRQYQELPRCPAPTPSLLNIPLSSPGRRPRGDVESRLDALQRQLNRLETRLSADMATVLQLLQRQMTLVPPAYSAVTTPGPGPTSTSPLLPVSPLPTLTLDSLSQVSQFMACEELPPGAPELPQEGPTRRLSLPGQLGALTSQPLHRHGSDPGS
As to `Cc1ccc(-c2ccc(C(=O)NCCCNC(=O)c3cnccn3)o2)cc1Cl`, the “hERG current change (%, negative = inhibition) at 10uM” value is 25.5%. Take `COc1ccc(-n2cc(CN[C@H]3CCCCNC3=O)c(-c3cccc(F)c3)n2)cc1`: the “hERG current change (%, negative = inhibition) at 10uM” value is on record as -64.1%.

`C=CCNC(=O)NC(=O)CSc1nc2cc([N+](=O)[O-])ccc2n1-c1cccc(C(F)(F)F)c1`: the “hERG current change (%, negative = inhibition) at 10uM” value is recorded as 20.8%. For `COc1ccc(C(=O)NCC(=O)N/N=C(C)\C=C\c2ccccc2)cc1OC`, the “hERG current change (%, negative = inhibition) at 10uM” value is given as -19.3%.

Turning to `NC(=O)c1ccccc1NC(=O)c1cc(S(=O)(=O)N2CCCCC2)ccc1N1CCOCC1`, the “hERG current change (%, negative = inhibition) at 10uM” value is -73.9%.

As to `CCOc1ccccc1C(=O)N1CCN(C(c2ccccc2)c2ccccc2)CC1`, the “hERG current change (%, negative = inhibition) at 10uM” value was 0.314%. As to `Cc1ccc(N=Nc2c(O)n(CN3CCOCC3)c3ccccc23)cc1`, the “hERG current change (%, negative = inhibition) at 10uM” value is reported as 3.48%. For the molecule `NC1=C([N+](=O)[O-])C(c2ccc3c(c2)OCO3)C2=C(CCCC2=O)O1` (stereo not drawn), the “hERG current change (%, negative = inhibition) at 10uM” value worked out at 10.8%. Turning to `CCOC(=O)C1(CCOc2ccccc2)CCN(Cc2ccc(OCC)c(CO)c2)CC1`, the “hERG current change (%, negative = inhibition) at 10uM” value is -79.5%. As to `CCOC(=O)Cc1csc(NC(=O)CCCN2C(=O)c3ccccc3C2=O)n1`, the “hERG current change (%, negative = inhibition) at 10uM” value is on record as 12.2%. As for `CCOC(=O)c1sc(=NC(=O)c2cccc(C)c2)n(C)c1C`, the “hERG current change (%, negative = inhibition) at 10uM” value is given as 8.38%. On to `CCOc1ccc(C2=Nn3c(nnc3-c3ccco3)SC2)cc1`, for which the “hERG current change (%, negative = inhibition) at 10uM” value is reported as -10.7%. Take `COCCOC(=O)C(C#N)c1nc2ccccc2nc1N1CCN(Cc2ccccc2)CC1` (stereo not drawn): the “hERG current change (%, negative = inhibition) at 10uM” value is listed as -64.3%. As for `COc1ccc(OC)c(C(=O)c2coc3ccc(O)c(CN4CCOCC4)c23)c1`, the “hERG current change (%, negative = inhibition) at 10uM” value is reported as -39.7%. `NC(=S)Nc1cc2ccccc2c2ccccc12`: the “hERG current change (%, negative = inhibition) at 10uM” value is on record as 6.65%. In the case of `Cc1ccc(OCCCCNC(C)(C)C)c([N+](=O)[O-])c1.O=C(O)C(=O)O` it was -4.42%; in that of `COc1ccc(C(=O)NC(=S)Nc2ccc(S(=O)(=O)Nc3cc(OC)ncn3)cc2)cc1`, 15.4%; in that of `O=C(CNC(=S)N(CCCN1CCOCC1)Cc1cccs1)NCCCN1CCOCC1`, 15.1%. As for `O=C(CCc1ccccc1)Nc1ccccc1`, the “hERG current change (%, negative = inhibition) at 10uM” value was found to be -2.56%.

Take `CCCCn1c(=N)n(CC(O)COc2ccc(C)cc2)c2ccccc21.Cl` (stereo not drawn): the “hERG current change (%, negative = inhibition) at 10uM” value is recorded as -81.8%. On to `COc1cc(OC)c(OC)cc1CN(C)CC1CCCN(CCc2ccccc2F)C1` (stereo not drawn), for which the “hERG current change (%, negative = inhibition) at 10uM” value is on record as -2.33%.

Take `CC(O)CNCCCOc1ccc(Cl)cc1C(C)(C)C.O=C(O)C(=O)O` (stereo not drawn): the “hERG current change (%, negative = inhibition) at 10uM” value is reported as -15.9%. `CCN(CC)C(=O)CSc1nc2c(sc(=S)n2CC)c(=O)n1-c1ccccc1`: the “hERG current change (%, negative = inhibition) at 10uM” value is on record as -66.9%. Under `Cc1nc2cc(NC(=O)CS(=O)(=O)c3ccccc3)ccc2s1` stands -23.8%; under `CC(C)CCN1CCN(Cc2cc3ccccc3[nH]2)CC1CCO` (stereo not drawn), -22.4%; under `CCOC(=O)CN1C(=O)C(O)(CC(=O)c2ccccn2)c2ccccc21` (stereo not drawn), 14.6%. In the case of `CN(C(=O)c1cccc(Cl)c1)C1CCCN(Cc2ccccc2F)C1` (stereo not drawn) it was 0.373%; in that of `NC(=O)c1cccc([N+](=O)[O-])c1`, 5.64%. Take `COc1ccc(/C=C/C(=O)N2CC(C)OC(C)C2)cc1OC` (stereo not drawn): the “hERG current change (%, negative = inhibition) at 10uM” value is -11%.

Consider `COc1ccccc1N1CCN(C(=O)c2sc3nc(-c4ccc(F)cc4)cn3c2C)CC1`, for which the “hERG current change (%, negative = inhibition) at 10uM” value amounted to -34%. In the case of `O=C(CCN1CCN(S(=O)(=O)c2ccc(F)cc2)CC1)Nc1ccccc1F` it was -8.34%. Take `O=C(NCC(=O)N1CCCCCC1)c1ccc(Br)cc1`: the “hERG current change (%, negative = inhibition) at 10uM” value is recorded as -7.84%. On to `CCOc1ccc(C(=O)C(C)OC(=O)CN2C(=O)NC(C)(C)C2=O)cc1` (stereo not drawn), for which the “hERG current change (%, negative = inhibition) at 10uM” value is -7.23%.

With `Cc1cc(Br)c2nc3c(c(C(=O)O)c2c1)CCCCC3`, the “hERG current change (%, negative = inhibition) at 10uM” value came out at 4.41%.

With `CN(CC(=O)Nc1c(Cl)cccc1Cl)C(=O)c1ccc(-n2cncn2)c([N+](=O)[O-])c1`, the “hERG current change (%, negative = inhibition) at 10uM” value is on record as 5.71%. Under `COC(=O)c1c(C)oc(C)c(C(=O)OC)c1=O` stands 5.25%; under `O=C(c1cccc(S(=O)(=O)N2CCCCCC2)c1)N1CCN(c2ccccc2F)CC1`, -58%; under `Cc1ccccc1NC(=S)Nc1ccc(Br)cc1`, -6.93%. In the case of `C/C(N)=C(/C#N)C(=O)COC(=O)CCS(=O)(=O)c1ccccc1`, the “hERG current change (%, negative = inhibition) at 10uM” value amounted to 12.1%. Take `O=C(NNC(=O)c1cc(-c2ccc(Cl)cc2Cl)nc2ccccc12)Nc1ccccc1`: the “hERG current change (%, negative = inhibition) at 10uM” value is reported as 1.72%. Under `COc1ccc(NC(=O)c2ccc(-c3ccc([N+](=O)[O-])cc3)o2)cc1` stands -33.1%; under `Cc1cc(-c2ccc(C)c(S(=O)(=O)N3CCN(c4ccc([N+](=O)[O-])cc4)CC3)c2)on1`, -67.8%; under `CCCCC(NC(=O)Cc1c(C)c2cc3c(-c4ccccc4)coc3c(C)c2oc1=O)C(=O)O` (stereo not drawn), 13.2%. As for `COc1ccc(OC)c(N(CC(=O)NC2CC3CCC2C3)S(=O)(=O)c2ccccc2)c1` (stereo not drawn), the “hERG current change (%, negative = inhibition) at 10uM” value was -59.7%. Regarding `Cc1[nH]c2ccccc2c1C(=O)C(=O)NC1CC(=O)N(c2ccc(F)cc2)C1` (stereo not drawn), the “hERG current change (%, negative = inhibition) at 10uM” value is reported as -51.9%. `O=C(N1CCCC1)N1CCN(S(=O)(=O)c2ccccc2)CC1`: the “hERG current change (%, negative = inhibition) at 10uM” value was 7.18%. `Cc1ccccc1S(=O)(=O)Cc1ccc(C(=O)NCCCN2CCCC(C)C2)o1` (stereo not drawn): the “hERG current change (%, negative = inhibition) at 10uM” value is -21.1%.

Turning to `CC(=O)c1ccc(N2CCN(C(=O)C3CCCN3S(=O)(=O)c3cccc4nsnc34)CC2)cc1` (stereo not drawn), the “hERG current change (%, negative = inhibition) at 10uM” value is recorded as -1.72%.

As to `O=C(O)CSc1ncccc1C(=O)O`, the “hERG current change (%, negative = inhibition) at 10uM” value is reported as -53.7%. For the molecule `COc1ccc(C(=O)C2CCCN(CCO)C2)c(C)c1` (stereo not drawn), the “hERG current change (%, negative = inhibition) at 10uM” value is 4.23%. Consider `CN1CCN(c2ccc(C(=O)c3ccc(Br)cc3)cc2[N+](=O)[O-])CC1`, for which the “hERG current change (%, negative = inhibition) at 10uM” value is given as -72.1%. `O=C(NC(Nc1nc2ccc([N+](=O)[O-])cc2s1)(C(F)(F)F)C(F)(F)F)c1ccccc1Cl`: the “hERG current change (%, negative = inhibition) at 10uM” value was -23.1%.

For `Cc1cccc(Oc2cnn(C(C)(C)C)c(=O)c2Cl)c1`, the “hERG current change (%, negative = inhibition) at 10uM” value was -10%. `O=C(COc1ccc(Br)cc1)N1CCN(c2ncccn2)CC1`: the “hERG current change (%, negative = inhibition) at 10uM” value was -83.7%. With `COC(=O)c1ccc([C@@H]2C[C@H]3CN(Cc4cccnc4)C(=O)[C@]34CCCN24)cc1`, the “hERG current change (%, negative = inhibition) at 10uM” value is -1.19%. For `CCCC(=O)Nc1ccc2oc(-c3ccncc3)nc2c1`, the “hERG current change (%, negative = inhibition) at 10uM” value was 5.92%. Turning to `Nc1nc(CN2CCN(c3ccccc3)CC2)nc(Nc2ccc(Cl)cc2)n1`, the “hERG current change (%, negative = inhibition) at 10uM” value is recorded as -76%. In the case of `CC(Oc1ccc(F)cc1F)C(=O)NNC(=S)NCC1CCCO1` (stereo not drawn) it was 9.12%; in that of `Nc1c(C(=O)N2CCCC2)sc2nc(-c3ccccc3)ccc12`, -70.7%. With `Cc1ccc(S(=O)(=O)NNC(=O)Cc2cccn2C)cc1`, the “hERG current change (%, negative = inhibition) at 10uM” value is 11.2%.
